# NS1 function inh: inhibitors of influenza NS1 protein function | Potency, µM (highest dose often 46.1 µM), for inactives: at the highest dose activity, positive = more growth | actives 0.4% (n = 270,000); calls by dose curve; also: potency is read from the fitted curve at half-maximal effect; actives are rising curves; nearly all actives have a fitted effect of over 50% in size
#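 A cell-based growth assay was used: compounds that relieve NS1-induced slow growth of budding yeast raise OD600. Assay medium was yeast nitrogen base with ammonium sulphate and -URA supplement, pH 6.0, with 2% galactose.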
# CHX counter: affects cycloheximide protein synthesis inhibition readout, counter-screen | max response, % | cell reporter, cycloheximide protein synthesis inhibition counterscreen | actives 12% (n = 300,000); in the data active = max response mostly above about 13%, no sharp cut-off; inactive = mostly below about 14%; also: read at 38.3 µM for the half of the compounds with a filed dose; 0% is about no effect
# AmpC inh detg: AmpC beta-lactamase inhibition with detergent present; AmpC hydrolysis of nitrocefin, absorbance 480 nm, 0.01% Triton; Potency, µM (top dose mostly 114 µM), without a hit: at the highest dose activity change, negative = inhibition, hits mostly inhibitors; actives 0.041% (n = 370,000); AID 485294;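 also: potency is read from the fitted curve at half-maximal effect; 0% = no-compound wells and -100% = no-enzyme wells; nearly all actives have a fitted effect of over 25% in size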
# Target sequence (P00811 whole entry, looked up): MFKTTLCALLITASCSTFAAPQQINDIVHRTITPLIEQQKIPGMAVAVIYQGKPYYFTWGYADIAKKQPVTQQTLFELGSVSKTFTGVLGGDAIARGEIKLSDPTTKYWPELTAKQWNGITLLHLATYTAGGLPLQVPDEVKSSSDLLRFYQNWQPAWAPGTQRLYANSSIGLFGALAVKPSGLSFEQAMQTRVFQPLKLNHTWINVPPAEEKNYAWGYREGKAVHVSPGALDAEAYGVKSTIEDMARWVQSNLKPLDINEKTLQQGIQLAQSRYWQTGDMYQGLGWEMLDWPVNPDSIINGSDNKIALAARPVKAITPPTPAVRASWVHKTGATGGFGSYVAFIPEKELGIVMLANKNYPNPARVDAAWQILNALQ
#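 AmpC (5.3 nM in the dispensed reagent) in 20 mM phosphate pH 7.0 with 0.01% (detergent screen) or 0.0001% Triton X-100 was preincubated with compounds for 15 min at room temperature. Nitrocefin was then added from an 800 uM solution, and hydrolysis was followed at 480 nm.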
# Shiga inhibitor: Shiga toxin inhibition; inhibition, % at 38.7 µM; Vero cells, Shiga toxin protein synthesis inhibition reporter; actives 9.2% (n = 290,000); in the data active = inhibition mostly above about 28%, no sharp cut-off; inactive = mostly below about 43%; also: 0% is about no effect
# AmpC no deterg: blocks E. coli AmpC beta-lactamase in detergent-free assay | P00811 | AmpC nitrocefin hydrolysis, absorbance 480 nm, 0.0001% Triton | Potency, µM (series often up to 57.1 µM), for inactives: top-dose activity change, negative = inhibition, actives largely listed as inhibitors | actives 0.52% (n = 330,000) | AID 485341;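 also: potency is read from the fitted curve at half-maximal effect; plate controls were no compound for no effect and no enzyme for full effect; nearly all actives have a fitted effect of over 20% in size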
#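 AmpC (5.3 nM in the dispensed reagent) in 20 mM phosphate pH 7.0 with 0.01% (detergent screen) or 0.0001% Triton X-100 was preincubated with compounds for 15 min at room temperature. Nitrocefin was then added from an 800 uM solution, and hydrolysis was followed at 480 nm.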
# Active calls of the source: *; ? = inconclusive; / = not tested or not shown; + = active, no number. The entries come from a sample that favours hits as a whole. Unless noted, calls follow the shape of the dose curve; as a rule, active = well fitted curve in the direction sought with a large enough effect; inconclusive = small, poorly fitted or top-dose-only effect, or another doubt; inactive = no such curve, though single readings can be large; an effect the other way counts as inactive or inconclusive.
SMILES,NS1 function inh,CHX counter,AmpC inh detg,Shiga inhibitor,AmpC no deterg
CC(C)Cn1c(SCC(=O)c2ccc(Cl)s2)nnc1-c1ccco1,-51.7%,32.9*,3.5%,72.4,2.8%
COc1ccc(N=C2SC(C(=O)Nc3ccc(OC)cc3)CC(=O)N2CCN2CCOCC2)cc1 (stereo unspecified),8.3%,-2.7,-1.3%,14.7,248.2%
Clc1cccc(-c2csc(-c3nc(-c4ccc(Br)s4)cs3)n2)c1,/,/,16.4%,/,/
CC(C)CCNC(=S)Nc1ccc([N+](=O)[O-])cc1,-35.5%,30.2*,0.3%,55.7,-28.9%
O=C(O)c1ccc(-c2nc3ccccc3s2)o1,1.2%,45.4*,-8.4%,78.0*,-9.4%
Cc1ccc(OCC(=O)c2cc(C)n(Cc3cccs3)c2C)c([N+](=O)[O-])n1,4.1%,36.2*,-2.6%,31.5,-6.9%
Cc1cc(NC(=O)CSc2ccc(-c3nc4cc(C)c(C)cc4[nH]3)cn2)no1,?,37.8*,4.5%,60.5*,-18.2%
OC1CCCN(c2c3c(nc4cc(-c5cccc(F)c5)nn24)CCCC3)C1 (stereo unspecified),-13.1%,56.5*,0.2%,79.7*,10.6%
CCN(C(=O)CSc1nc2ccc([N+](=O)[O-])cc2s1)C1CCS(=O)(=O)C1 (stereo unspecified),/,13.4*,-12.9%,-2.9,-6.0%
COc1cccc(-c2nc3sc4c(c3c(=O)[nH]2)CCCCC4)c1,-9.0%,21.0*,3.8%,75.0*,4.3%
NC(=O)C1=C[C@H](c2csc3ccccc23)C[C@H](OCCCCO)O1,-6.2%,6.2,6.8%,15.9,33.1%
COc1ccc(-c2cc3ccccc3s2)cc1[C@H]1[C@H]2C=CC[C@@H](C)[C@@H]2C(=O)N1Cc1ccccc1,3.8%,3.0,-2.6%,44.3,-36.6%
Cc1[nH]c2ccccc2c1/C=N/NC(=S)NC(C)C,1.8%,11.6,0.3%,-11.4,-33.8%
CC(=O)N[C@@H](C=O)[C@@H](O)[C@H](O)[C@H](O)CO,/,-2.3,/,-3.5,/
CC(C)Oc1ccc(OCCn2c(S(=O)(=O)O)nc3c(N)ncnc32)cc1,3.4%,-1.7,-0.8%,-9.8,-38.2%
CCc1ccc(C(=O)NNc2ccc(F)cc2)cc1,-45.6%,13.7,-3.3%,40.8*,-26.8%
Cc1ccc(Cl)cc1NC(=O)COCc1cc(-c2ccco2)on1,/,/,-4.8%,/,/
O=C(NCCCN1CCN(c2ccccc2F)CC1)c1ccc2nc(CCc3ccccc3)oc2c1,/,/,2.5%,/,/
Cc1ccc(NC(=O)CCC(=O)N2Cc3ccccc3Oc3ncccc32)cc1F,/,/,4.9%,/,/
COCCNC(=O)C1CCCN(S(=O)(=O)c2cccc3nsnc23)C1 (stereo unspecified),25.4%,10.3,5.5%,13.0,6.3%
C=COCCNC(=S)N1CCOCCOCCN(C(=S)NCCOC=C)CCOCCOCC1,/,-5.0,0.8%,-10.7,126.9%
Cc1cc(N)n(-c2ccc([N+](=O)[O-])cc2)n1,/,1.4,0.7%,-12.0,-22.4%
COC(=O)c1ccc(NC(=O)N2CCC(CN3CCc4ccccc4C3)CC2)cc1,/,/,-8.4%,/,/
CN(C)CCN(C(=O)CN1C(=O)c2ccccc2C1=O)c1nc2cc3c(cc2s1)OCO3,?,26.5*,1.8%,49.4,164.9%
O=C(Nc1cccc(S(=O)(=O)N2CCCCCC2)c1)c1ccc2ccccc2n1,7.6%,22.2*,?,2.9,-21.2%
SMILES,NS1 function inh,CHX counter,AmpC inh detg,Shiga inhibitor,AmpC no deterg
O=C(/C=C/c1ccccc1Br)c1ccc2c(c1)OCO2,-37.6%,36.2*,-6.1%,112.4*,-31.0%
COc1ccc(-c2cc(C(=O)Nc3ccc(O)cc3)c3ccccc3n2)cc1OC,5.5%,28.2*,1.7%,61.5*,22.8%
CCOC(=O)c1ccc(NCc2ccc3c(c2)OCO3)cc1,-40.2%,34.7*,-3.7%,66.0*,-26.7%
Cc1cc(OCC(=O)O/N=C(\N)c2ccccc2)ccc1Br,-18.8%,33.2*,?,+,-25.9%
COc1ccc(CCN2CC(C(=O)NCCc3ccccc3C)CCC2=O)cc1 (stereo unspecified),-10.5%,-2.6,6.3%,3.8,101.7%
Cc1cc(C)c(Nc2nn3c(=O)c4cc5c(cc4nc3s2)OCO5)c(C)c1,/,/,8.3%,/,/
O=C(Nc1ccn(C2CC(OC(=O)c3ccccc3)C(CO)O2)c(=O)n1)c1ccccc1 (stereo unspecified),-1.8%,-1.9,-13.1%,-4.2,-16.5%
Cc1ccnc(Nc2nc(-c3c(C)nc4sccn34)cs2)c1,-51.8%,31.7*,-3.8%,57.3,-43.9%
Cc1ccc(OC(=O)c2ccc(C)c(C)c2)cn1,-17.6%,33.9*,-4.3%,51.6*,82.2%
CCOc1cc(C2c3c(n[nH]c3C)C(=O)N2c2ccc(Br)cc2)ccc1O (stereo unspecified),4.1%,31.1*,5.6%,38.0*,-15.3%
COC(=O)CSc1ccc(-c2nc3ccc(C)cc3[nH]2)cn1,-45.8%,19.6*,-4.3%,12.5,-34.2%
COc1ccccc1C(=O)NC(=S)Nc1ccccc1N1CCCC1,19.5%,27.6*,2.9%,30.9,-39.9%
COc1ccc(NC(=O)COC(=O)CCOc2ccccc2C)cc1Cl,/,/,-7.1%,/,-10.9%
O=C(Nc1sc2c(c1C(=O)NCc1ccco1)CCCC2)c1ccc2c(c1)OCO2,15.6%,44.4*,6.7%,88.9*,?
CC(=O)c1cccc(NC(=O)C(=O)c2cn(CC(=O)N3CCCCC3)c3ccccc23)c1,/,7.6,2.8%,16.9,-20.7%
COc1ccccc1NC(=O)NNC(=O)C(C)Oc1ccc2ccccc2c1 (stereo unspecified),26.7%,1.4,1.2%,-10.7,-5.0%
Cc1nc2cc(-c3ccc(Cl)cc3)nn2c(NCCN(C)C)c1C,1.0%,60.0*,-3.0%,80.2*,-6.2%
c1ccc(-c2nc(-c3ccc(-c4ccon4)s3)no2)cc1,0.4%,33.6*,1.5%,61.3*,34.0%
CNC(=S)NNC(=O)Cc1ccccc1,-2.7%,4.9,-0.9%,-2.2,0.282µM*
COc1ccc(NC(=O)N(CCC(C)C)C(C)c2cccs2)c(OC)c1 (stereo unspecified),/,/,7.1%,/,/
O=C1/C(=C\c2ccc3ccccc3c2)CCCc2ccccc21,-14.7%,59.8*,-2.0%,73.3*,-33.7%
Cc1ccc(-c2csc3ncnc(SCC(=O)c4ccc5c(c4)OCCO5)c23)cc1,20.5%,-2.8,0.7%,-14.6,-31.6%
O=C1C[C@H](c2ccccc2Cl)N1S(=O)(=O)c1ccccc1[N+](=O)[O-],/,-3.7,/,-0.8,/
CC[C@H](C)[C@H](NC(=O)[C@H](Cc1ccc(O)cc1)NC(=O)CNC(=O)[C@@H]1CCCN1C(=O)[C@H](CC(=O)O)NC(=O)[C@@H](N)CS)C(=O)NCC(=O)N[C@@H](CO)C(=O)N[C@@H](CCCN=C(N)N)C(N)=O,/,-4.1,/,-3.6,/
O=C(CSc1ccccc1F)Nc1ccc2c(c1)OCO2,/,/,/,/,-13.7%
Nc1ccc2nc(CN3CCOCC3)[nH]c2c1,-2.1%,-1.3,-8.7%,17.8,-1.1%
O=C(NCc1ccccn1)Nc1cc(Cl)cc(Cl)c1,-69.4%,-0.8,2.4%,-9.6,-25.4%
C/C(=C\c1ccc(Cl)cc1)C(C)(C)C(=O)O,-9.7%,/,/,/,/
Cc1noc(C)c1-c1ccc2ncnc(NC(C)c3ccccc3)c2c1 (stereo unspecified),/,0.8,/,-16.8,/
COc1cccc(OC)c1C(=O)Nc1nnc(-c2ccc(F)cc2)s1,-38.7%,10.4*,?,29.7*,-17.5%

# Bioassay records: PubChem BioAssay, National Center for Advancing Translational Sciences (NCATS)
